An excerpt weighted towards active compounds, which were near 1.8% of everything screened.
GC-A act: GC-A stimulated cGMP production enhancers – HEK293 GC-A cells, cGMP TR-FRET, EC30 ANP, primary screen; Atrial natriuretic peptide receptor 1 (Homo sapiens), P16066; 0% at EC30 ANP, 100% saturating ANP; activation, % at 10 µM; hit rate 0.14% among 370,000; in the data active = activation above about 40%
m5-HT2A agonist: mouse Htr2a agonists via beta-arrestin recruitment, primary screen, cell-based, luminescence; 5-hydroxytryptamine receptor 2A (Mus musculus), P35363; CHO-K1 mHTR2A beta-arrestin complementation; percent of 30 µM serotonin response; activation, % at 7.6 µM; hit rate 0.66% among 360,000;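 active = activation above a run cutoff, the mean activation of all tested compounds plus 3 SD, cut at about 14% in these data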
NPR2 activator: human GC-B receptor activators, primary screen, HEK293 GC-B cells, cGMP TR-FRET, EC30 CNP; hit rate 0.11% among 370,000; activation, % at 10 µM; 0% at EC30 CNP, 100% saturating CNP; Atrial natriuretic peptide receptor 2 (Homo sapiens), P20594; AID 1920062, 2024;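 active = activation at 10 µM reaching about 35% in either raw or pattern-adjusted values, limit read from the data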
MsrA inh: bovine MsrA enzyme inhibitors, primary screen, biochemical, absorbance, HTS. Methionine sulfoxide reductase A (Bos taurus). purified bovine MsrA, absorbance read-out. inhibition, % at 15.5 µM. hit rate 0.75% among 360,000; in the data active = inhibition above about 4.5%
MsrA act: bovine MsrA enzyme activators, primary screen, biochemical, absorbance, HTS; Methionine sulfoxide reductase A (Bos taurus); purified bovine MsrA, absorbance read-out; activation, % at 10.6 µM; hit rate 0.3% among 360,000; AID 602163, 2012; in the data active = activation above about 7.5%
MOR ag counter: OPRM1 agonists via beta-arrestin recruitment, confirmation, counter-screen for mouse HTR2A agonist project, cell-based, luminescence, single concentration; U2OS OPRM1 beta-arrestin PathHunter; DMSO 0%, DAMGO 9.3 µM 100%; hit rate 5.3% among 2,300; activation, % at 9.3 µM; shares compounds with m5-HT2A agonist;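 active = mean activation above the mean of DMSO-only wells plus 3 SD, cut at about 0.5% in these data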
HTR2A ag conf: mouse HTR2A agonists, beta-arrestin recruitment, confirmation, cell-based, luminescence, CHO-K1 PathHunter, triplicate; DMSO 0%, 30 µM serotonin 100%; shares compounds with m5-HT2A agonist; activation, % at 7.6 µM; hit rate 19% among 2,300; AID 624381, 2012;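 active = mean activation across triplicates above the hit threshold derived in the original primary screen, cut at about 15% in these data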
A number is an active result; i = inactive; nt = no result given.

SMILES	GC-A act	m5-HT2A agonist	NPR2 activator	MsrA inh	MsrA act	MOR ag counter	HTR2A ag conf
COc1cc(NC(=O)C2CC(c3ccccc3Cl)=NO2)cc(OC)c1OC (stereo not given)	i	18	i	i	i	i	i
Cc1nn(-c2ccccc2)c(N)c1Sc1ccc([N+](=O)[O-])cc1	i	i	i	i	i	nt	nt
OC(c1cccc(Cl)c1)c1nc(/C=C/c2ccccc2)cs1 (stereo not given)	i	15	i	i	i	i	i
Cc1ccc(O)c(NC(=O)c2cc3nc4c(c(C(F)(F)F)n3n2)CCc2ccccc2-4)c1	i	15.8	i	i	i	i	i
COC(=O)c1cc(-c2ccccc2OC)c(=O)n2c1CCC2	i	nt	i	nt	nt	nt	nt
CCN(CC)C(=O)CC[C@@H]1CC[C@]2(CCCN(C(=O)C(C)(C)C)C2)O1	i	nt	i	nt	nt	nt	nt
Cc1ccc(Cn2c(=O)n(Cc3ccc(C(=O)NCC4COC4)cc3)c(=O)c3ccccc32)cc1	i	nt	i	nt	nt	nt	nt
O=S(=O)(c1ccccc1Br)N(Cc1cn(CC2CCCCC2)nn1)C1CC1	i	nt	i	nt	nt	nt	nt
c1ccc(-c2c[nH]c3cccc(C4CCCCC4)c23)cc1	i	nt	i	nt	nt	nt	nt
O=C(CSc1n[nH]c(-c2ccccn2)n1)Nc1ccccc1	i	14.8	i	i	i	i	i
Cc1cccc(NC(=O)CSc2nnc(-c3ccco3)n2CC2CCCO2)n1 (stereo not given)	i	15	i	i	i	i	i
Nc1ccc2nc(-c3ccccc3)[nH]c2c1	i	15.1	i	i	i	i	i
COc1cc2c(c(OC)c1OC)-c1ccc(N(C)CC(OC)OC)c(=O)cc1[C@@H](NC(C)=O)CC2	i	25	i	i	i	i	i
COc1ccccc1/C=N\NC(=O)c1cccc(S(=O)(=O)N(C)C)c1	i	nt	i	nt	nt	nt	nt
CCOC(=O)C1CCCN(C(=O)c2cccc3ccccc23)C1 (stereo not given)	i	17	i	i	i	i	i
CCC(c1nnnn1-c1c(C)cccc1C)N1CCN(C/C=C/c2ccccc2)CC1 (stereo not given)	i	27	i	i	i	i	78
Cc1ccc(S(=O)(=O)Oc2ccc(/C=N/N=C3/NC(=O)C(CC(=O)O)S3)cc2)cc1 (stereo not given)	i	i	i	i	i	nt	nt
CCCCCCCCn1cnc2c(N)c(C)c(C)cc21	i	i	i	i	i	nt	nt
O=C(Nc1ccc(Cl)c(S(=O)(=O)N2CCOCC2)c1)c1ccc(Cl)nc1	i	17	i	i	i	i	i
Cn1cc(C(=O)c2ccc(Cl)cc2Cl)cc1C(=O)N/N=C(\N)COc1ccc(Cl)cc1	i	15	i	i	i	i	i
CCOC(=O)NC(=O)COC(=O)CNC(=O)c1cccc(OC)c1	i	20	i	i	i	i	i
O=C(CSc1nc2ccccc2c(=O)n1-c1ccccc1)N/N=C/C=C/c1ccccc1[N+](=O)[O-]	i	i	i	i	i	nt	nt
COC(=O)[C@]1(CNS(=O)(=O)c2ccc(F)cc2)CC(=O)N(C)[C@@H]1c1ccccc1	i	nt	i	nt	nt	nt	nt
CC1CC(C)CN(CCCNC(=O)CCNC(=O)Cn2cnc3ccccc3c2=O)C1 (stereo not given)	i	i	i	i	i	nt	nt
CNc1ccc(C(=O)c2ccccc2C(=O)O)cc1[N+](=O)[O-]	i	19	i	i	i	i	i
SMILES	GC-A act	m5-HT2A agonist	NPR2 activator	MsrA inh	MsrA act	MOR ag counter	HTR2A ag conf
O=C(CN1C(=O)c2cccnc2Oc2ccc(Cl)cc21)N1CCOCC1	i	14	i	i	i	i	i
Cc1cccc(C)c1OCC(=O)Nc1ccccc1C(=O)N1CCOCC1	i	25	i	i	i	i	i
COc1ccc(CNC(=O)c2cc(C3CC3)nc3c2cnn3C(C)C)cc1OC	i	i	i	i	i	nt	nt
CC1CCN(C(=O)CCCN2C(=O)c3cccnc3Oc3ccc(Cl)cc32)CC1	i	i	i	i	i	nt	nt
OC(CN1CCNCC1)Cn1c2ccccc2c2ccccc21 (stereo not given)	i	17.8	i	i	i	i	i
CCN(CC)S(=O)(=O)c1cc(NC(=O)C(C)N2CCN(c3ccccn3)CC2)ccc1C (stereo not given)	i	i	i	i	i	nt	nt
O=C(Cc1ccsc1)NCC(=O)Nc1ccc(F)c(F)c1	i	i	i	i	i	nt	nt
CC1(C)CC(NC(=O)c2ccc(F)cc2)CC(C)(C)N1	i	i	i	i	i	nt	nt
CCOc1ccc(CCNC(=O)c2cccc(NC3=NC4CS(=O)(=O)CC4S3)c2)cc1 (stereo not given)	i	18	i	i	i	i	i
O=C(O)C1CCCN(C(=O)c2cccc3ccccc23)C1 (stereo not given)	i	i	i	i	i	nt	nt
COc1ccc2[nH]cc(CCNS(=O)(=O)c3ccc(NC(C)=O)cc3)c2c1	i	31	i	i	i	i	15
Nc1nc2c(ncn2[C@@H]2O[C@H](C(=O)N[C@H](Cc3ccccc3)C(=O)NCc3ccccc3)[C@@H](O)[C@H]2O)c(=O)[nH]1	i	nt	i	i	nt	nt	nt
CCOC(=O)c1sc(N/N=C/c2ccc(N(C)C)cc2)nc1C	i	i	i	i	i	nt	nt
CCn1c(SCC(=O)Nc2cccc(C)n2)nnc1-c1ccco1	i	i	i	i	i	nt	nt
CCCS(=O)(=O)NC(=O)C1(C)CCCN(C(=O)c2ccccc2C(F)(F)F)C1 (stereo not given)	i	20	i	i	i	i	i
C=CCN=C1NC(c2cccc(F)c2)C(C(=O)OC)=C(C)N1Cc1cccc(C(F)(F)F)c1 (stereo not given)	i	nt	i	i	nt	nt	nt
CC(=O)N1CCN(C(=O)c2ccc(S(=O)(=O)Nc3ccccc3Cl)cc2)CC1	i	16	i	i	i	0.9	i
COc1ccc(S(=O)(=O)N2CCOC2CNC(=O)C(=O)NCCc2ccccc2)cc1 (stereo not given)	i	46.0	i	i	i	i	i
O=C(NCC1OCCc2ccccc21)c1ccc(NC(=O)c2ccc(Cl)cc2Cl)cc1 (stereo not given)	i	16	i	i	i	0.8	i
CC(=O)N1C[C@H]2CON(C)[C@H]2C[C@H]1c1ccccc1Br	i	18	i	i	i	i	i

Compound activity as filed in PubChem.
